The list is not random: actives were taken first. Their share in the collection is about 13%.
Shiga toxin inh: A qHTS for Small Molecule Inhibitors of Shiga Toxin; hit rate 9.2% among 290,000; inhibition, % at 38.7 µM; Vero cells, Shiga toxin protein synthesis inhibition reporter; AID 2315, 2010; in the data active = inhibition mostly above about 28%, no sharp cut-off; inactive = mostly below about 43%; also: 0% is about no effect
HCV inh: qHTS Assay for Inhibitors of Hepatitis C Virus (HCV) | hit rate 3.4% among 340,000 | Potency, µM (series often up to 41.8 µM), without a hit: at the top dose activity change, negative = inhibition, actives largely listed as inhibitors | AID 651820, 2012 | Huh7.5.1 HCVcc-Cre infection, luciferase reporter, 44 h; also: potency is read from the fitted curve at half-maximal effect; % is scaled to controls: 0 for no effect and ±100 for the full control effect
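Luciferase read-out (15 sec integration) after a 15 min room-temperature substrate step quantifies HCVcc-Cre infection. Cells, 1,000 per well, had compound added 4 h post-plating, then virus at ~0.5 moi, and were cultured 44 h.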
MARV entry inh: qHTS for inhibitors of binding or entry into cells for Marburg Virus; Marburg virus pseudotyped entry inhibition, cell reporter; Potency, µM (series often up to 37.8 µM), for the others: top-dose activity change, negative = inhibition, most hits filed as inhibitors; hit rate 1.8% among 300,000; AID 540276, 2011; calls by dose curve; tested in HEK293 cells; also: potency is read from the fitted curve at half-maximal effect; % is scaled to controls: 0 for no effect and ±100 for the full control effect
Lassa entry inh: qHTS for Inhibitors of binding or entry into cells for Lassa Virus; Lassa virus pseudotype entry inhibition, cell reporter; Potency, µM (top dose mostly 37.9 µM), for inactives: at the top dose activity change, negative = inhibition, hits mostly inhibitors; hit rate 1.2% among 300,000; AID 540256, 2011; calls by dose curve; tested in HEK293 cells; also: potency is read from the fitted curve at half-maximal effect; % is scaled to controls: 0 for no effect and ±100 for the full control effect; nearly all actives have a fitted effect of over 50% in size
CHX counter: Cycloheximide Counterscreen for Small Molecule Inhibitors of Shiga Toxin; cell reporter, cycloheximide protein synthesis inhibition counterscreen; max response, %; hit rate 12% among 300,000; in the data active = max response mostly above about 13%, no sharp cut-off; inactive = mostly below about 14%; also: read at 38.3 µM for the half of the compounds with a filed dose; 0% is about no effect
FMDV antiviral: High Throughput Screening for Foot and Mouth Disease Virus Antivirals; FMDV antiviral cell-based qHTS; Potency, µM (doses to about 57.9 µM), for inactives: top-dose activity change, negative = inhibition, most hits filed as inhibitors; hit rate 1.2% among 410,000; AID 1159524, 2015; calls by dose curve; tested in HEK293T cells; also: read-out not given here; potency is read from the fitted curve at half-maximal effect; % is scaled to controls: 0 for no effect and ±100 for the full control effect; nearly all actives have a fitted effect of over 45% in size
HeLa G2M arrest: Cell cycle validation with wells to cells screening paradigm. shares compounds with MARV entry inh. HeLa cell cycle G2/M arrest, Hoechst DNA content imaging. Potency, µM, actives largely listed as inhibitors. hit rate 60% among 25
WI-38 tox: High Content Assay for Compounds that inhibit the Assembly of the Perinucleolar Compartment: WI-38 Cytotoxicity; Potency, µM (series often up to 46.1 µM), for inactives: top-dose activity change, negative = cytotoxicity, actives largely listed as inhibitors; 120 tested, under 10 active; shares compounds with MARV entry inh; WI-38 normal lung fibroblasts, ATPLite luminescence ATP viability, 24 h; AID 2729, 2010
PNC assembly inh: High Content Assay for Compounds that inhibit the Assembly of the Perinucleolar Compartment: Confirmation of PNC Inhibition. shares compounds with MARV entry inh. PC3M PTB-GFP, PNC prevalence imaging, 16 h. Potency, µM (doses to about 46.1 µM), for inactives: at the top dose activity, negative = PNC inhibition, most hits filed as inhibitors. hit rate 50% among 120. AID 2730, 2010
PC3M caspase: High Content Assay for Compounds that inhibit the Assembly of the Perinucleolar Compartment: PC3M Caspase 3/7 Activation. shares compounds with MARV entry inh. PC3M-GFP caspase 3/7 activation, luminescence, 24 h. activity change, positive = activation, % at 46.1 µM. 120 tested, under 10 active
Numbers without * were called inactive; ? = inconclusive; . = not tested or not shown; ! = repeats disagree; [ ] = dose if it differs, or a comment. Unless noted, calls follow the shape of the dose curve; as a rule, active = well fitted curve in the direction sought with a large enough effect; inconclusive = small, poorly fitted or top-dose-only effect, or another doubt; inactive = no such curve, though single readings can be large; an effect the other way counts as inactive or inconclusive.

SMILES	Shiga toxin inh	HCV inh	MARV entry inh	Lassa entry inh	CHX counter	FMDV antiviral	WI-38 tox	PNC assembly inh	PC3M caspase	others
O=C(/C=C/c1ccc(F)cc1)Nc1ccc(S(=O)(=O)N2CCOCC2)cc1	10.2	?	-17.2%[46.1 µM]	7.3%[46.1 µM]	10.2	-21.6%	.	.	.
CN1c2ccccc2C(C)(C)C12CC(c1ccc(Cl)c(S(=O)(=O)N3CCCC3)c1)=NO2 (configuration not stated)	7.9	4.5%	22.3%	-9.0%	1.7	.	8.8%	3.98µM*	-7.4
CN1CCN(CC(=O)Nc2nc3c(s2)CCCC3)CC1	15.5	-6.9%	.	.	21.0	-11.7%	.	.	.
COc1cc(/C=N/Nc2ccc(C(=O)O)cc2)ccc1O	-8.2	-5.2%	?	?	5.3	?	.	.	.
CCC(=NCc1cc(OC)cc(OC)c1)c1c(O)n(C)c(=O)n(C)c1=O	-10.2	6.31µM*	20.6µM*	?	2.4	?	7.4%	?	-10.3
Cc1ccc(C(O)(C(=O)NNC(=O)CN2CCN(C)CC2)c2ccc(C)cc2)cc1	-14.9	10.1%	?	3.1%	4.6	-15.2%	-9.8%	-3.7%	-7.0
Nc1ccc2c(c1)C(=O)C(=O)c1ccccc1-2	-27.7	2.51µM*	5.62µM*	?	-8.6	5.62µM*	28.2µM*	20µM*	-15.5
CCOc1ccc(NC(=O)c2cc3cc4ccc(OC)cc4nc3o2)cc1	-3.3	-22.8%	?	13.1%	-4.9	-7.7%	.	.	.
Cc1c(NC(=O)CSc2nnc3c4ccccc4n(CCc4ccccc4)c3n2)c(=O)n(-c2ccccc2)n1C	-25.8	?	?	0.631µM*	-0.8	?	17.0%	8.91µM*	-5.5
CC(=O)c1ccc(-n2c(SCC(=O)c3c[nH]c4ccccc34)nc3ccccc3c2=O)cc1	7.1	?	3.4%	.	14.6	-0.4%	-16.8%	28.0%	-6.9
CC(C)OC(=O)N(C)C[C@H]1OCc2cn(nn2)CCCC(=O)N([C@H](C)CO)C[C@@H]1C	.	.	.	.	.	0.0%	.	.	.
OCCCc1nc2ccccc2n1CCCCOc1ccccc1	8.6	6.6%	.	-1.0%[46.1 µM]	-3.5	-18.6%	.	.	.
O=C(Nc1cccc(O)c1)c1cccc(S(=O)(=O)N2CCCC2)c1	-3.7	-22.2%	8.1%	-5.1%	10.2	-16.1%	.	.	.
CCN1CCN(c2cc(C)c3cc(NC(=S)NCCN(C)C)ccc3n2)CC1	-5.0	?	?	?	2.2	8.9%	.	.	.
CCCNC(=O)c1cccc(Cn2nc(C)c(Br)c2C)c1	-13.4	?	-21.7%[46.1 µM]	-1.6%	-2.5	-18.7%	.	.	.
CN(C)S(=O)(=O)c1ccc2c(c1)/C(=C/c1cc3c([nH]1)CCCC3)C(=O)N2	.	?	?	?	.	20.8%	.	.	.	HeLa G2M arrest=?
O=C(CSc1nnc(C2CC2)n1CC1CCCO1)Nc1cccc(Cl)c1 (configuration not stated)	-5.3	3.7%	24.7%[46.1 µM]	-1.0%	-2.7	8.0%	.	.	.
O=C(Nc1ccc(NC(=O)C2CC2)cn1)c1ccccc1Cl	49.5*	?	?	?	33.3*	30.3%	?	35.5µM*	-18.6
C=C(C)CSc1nc(C)c(Cc2ccccc2)c(=O)[nH]1	-6.1	-2.8%	?	4.0%	-2.7	-4.0%	.	.	.
COc1ccc(CC(=O)Nc2cc(-c3cn4cccnc4n3)ccc2OC)cc1	.	.	.	21.2%[46.1 µM]	.	-6.5%	.	.	.
Cc1cccn2c(=O)c(/C=C(\C#N)C(=O)NC3CCS(=O)(=O)C3)c(N3CCC(C(N)=O)CC3)nc12 (configuration not stated)	2.9	5.1%	7.2%	21.2%	-2.1	0.0%	.	.	.
CCCNC1=C(N(C(C)=O)c2cccc(F)c2)C(=O)c2ccccc2C1=O	-20.3	7.94µM*	?	?	-10.1	28.2µM*	-16.5%	?	?
Cc1cc(SC(C)C(=O)Nc2ncc(Cl)cc2Cl)nc2ccccc12 (configuration not stated)	22.3	?	?	5.8µM*	-3.0	-22.0%	-14.1%	11.2µM*	-0.8
COCCn1c(SC(C)C(=O)Nc2ncc(Cl)cc2Cl)nc2ccccc21 (configuration not stated)	-6.6	?	2µM*	1.41µM*	-9.8	?	-3.3%	12.6µM*	-7.3
CCN1C(=O)c2cccc3c(S(=O)(=O)N(C(=O)c4ccncc4)c4ccc(OC)cc4)ccc1c23	23.8	?	?	?	0.9	22.1%	-2.8%	-0.9%	-3.5
SMILES	Shiga toxin inh	HCV inh	MARV entry inh	Lassa entry inh	CHX counter	FMDV antiviral	WI-38 tox	PNC assembly inh	PC3M caspase	others
CC(/C=C/c1ccccc1)=N/NC(=O)c1cc([N+](=O)[O-])cc([N+](=O)[O-])c1	-0.9	-28.0%	?	?	-10.3	0.0%	-19.9%	?	-2.1
COC(=O)Nc1nc2ccc(C(=O)c3cccs3)cc2[nH]1	.	-8.2%	0.159µM*!	?	.	19.6%	.	.	.	HeLa G2M arrest=0.0708*
COc1ccc(S(=O)(=O)Cc2ccc(C(=O)NCCCN3CCc4ccccc4C3)o2)cc1	18.9	-15.1%	-1.3%	.	-3.6	-9.3%	.	.	.
CCc1c(C)nc2ncnn2c1N1CCCC(C(=O)NCCc2ccccc2)C1 (configuration not stated)	32.4	-26.1%	-22.7%	2.0%	17.3	-6.5%	.	.	.
O=c1[nH]c(=O)n([C@H]2C[C@H](O)[C@@H](CO)O2)cc1Br	.	5.7%	20.5%	-3.4%	.	-0.6%	.	.	.	HeLa G2M arrest=?
Cc1cccc(NC2=C/C(=N/S(=O)(=O)c3cccs3)c3ccccc3C2=O)c1	26.1	2.82µM*	?	3.16µM*	14.5*	?	?	14.1µM*	?
Cn1c(N)c(C(=O)COC(=O)c2ccc(F)cc2Cl)c(=O)n(C)c1=O	.	?	.	.	.	0.0%	.	.	.
Nc1cccc(-c2nc3ccc(N)cc3s2)c1	37.4	?	11.2µM*	?	21.2*	?	28.2µM*	5.01µM*	-25.6
COc1ccc2nc3sc(C(=O)NCCCN4CCc5ccccc5C4)cc3cc2c1	37.9	10µM*	?	?	27.6*	-10.3%	?	3.3%	-16.6
O=C(N/N=C/c1cc2c3c(c1O)CCCN3CCC2)c1ccccc1O	18.5	3.16µM*	1.46µM*	1.3µM*	16.4	-8.6%	-10.8%	?	-8.0
CCn1c(SCC(=O)NCC2CCCO2)nc2c(c1=O)SCC2 (configuration not stated)	-3.5	.	17.2%	8.5%	0.5	-19.7%	.	.	.

Assay outcomes: PubChem BioAssay, National Center for Advancing Translational Sciences (NCATS)
